Assay in all cases: qHTS profiling for inhibitors of Plasmodium falciparum proliferation (AID 504749); note: nearly all actives have a fitted effect of over 60% in size
Common to all, as to settings: P. falciparum in erythrocytes, SYBR Green DNA, 72 h; series mostly up to 28.7 µM

In one test the test system is CP256. The method in brief: (§1)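 Each compound contacts P. falciparum-infected red blood cells for 72 h at 37 C; lysis buffer (Tris, EDTA, saponin, Triton X, SYBR Green I) is added and fluorescence measured next morning; values normalized to controls.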
The test system of another test is CP260. In short, it runs like this:
as §1

Another test has as its system CP262. In short, it runs like this:
as §1

A further test relates to CP265. In short, it runs like this:
as §1

The next test relates to CP266. In short, it runs like this: as §1
The next test concerns CP268. The method in brief: as §1
The next test concerns CP269. In short, it runs like this: as §1
Another test deals with CP286. In short, it runs like this:
as §1

For a further test, the system named is CP291. The method in brief: as §1
A further test deals with CP297. In short, it runs like this:
as §1

The test system of another test is CP305. The method in brief: as §1
For a further test, the system named is CP315. In short, it runs like this:
as §1

For a further test, the system named is CP325. The method in brief:
as §1

For another test, the system named is CP329. In short, it runs like this:
as §1

In the next test the test system is CP335. In short, it runs like this:
as §1

A further test deals with DFO2036. The method in brief: as §1
The next test concerns DIV14. In short, it runs like this:
as §1

The next test deals with DIV17. In short, it runs like this: as §1
The subject of a further test is DIV30. The method in brief:
as §1

The next test relates to Dd2. In short, it runs like this:
as §1

In PubChem BioAssay (NCATS) one finds Potency data, which are given here for 14 compounds.

Inconclusive results are not listed. The source made the active and inactive calls. Calls come from the whole dose curve; as a rule, active = well fitted inhibition curve with a large enough effect; inconclusive = small, poorly fitted or top-dose-only effect; inactive = flat fitted curve, though single readings scatter.
Potency is the fitted concentration of half-maximal effect.

For the compound `O=C(O)CN(CCOCCOCCN(CC(=O)O)CC(=O)O)CC(=O)O`, the Potency result with CP256, with CP260, in the test on CP262, in the test with CP265, in the test on CP266 and with CP268 was “inactive” in each case. In addition, the Potency entry in the test with CP269, with CP286, in the test with CP291, with CP297, in the test with CP305 and in the test on CP315 was “inactive” throughout. The Potency entry in the test with CP325, with CP329, in the test on CP335, with DFO2036, in the test with DIV14 and in the test with DIV17 was “inactive” each time. The Potency result in the test on DIV30 and in the test on Dd2 was “inactive” throughout.

As for `OCCN1CCN(CCCN2c3ccccc3C=Cc3ccccc32)CC1`, the Potency in the test on CP256 was 3.55 µM (active); in the test on CP260, 5.01 µM (active); in the test with CP262, 6.75 µM (active); in the test with CP265, 4.47 µM (active); in the test with CP266, 13.5 µM (active); in the test with CP268, 13.5 µM (active). Moreover, the Potency in the test on CP269 was 9.53 µM (active); with CP286, 7.08 µM (active); with CP291, 12 µM (active); with CP297, 12 µM (active); in the test on CP305, 10.7 µM (active); in the test on CP325, 8.49 µM (active). For the same compound, the Potency in the test with CP335 was 6.75 µM (active); in the test with DFO2036, 11.2 µM (active); in the test with DIV14, 1.2 µM (active); with DIV17 it was 1.69 µM (active); in the test with DIV30 it was 6.75 µM (active); in the test on Dd2, 4.47 µM (active).

With `CCN(CC)CCCN(c1ccccc1)C1Cc2ccccc2C1`, the Potency is 4.47 µM (active) in the test on CP256; 2.82 µM (active) in the test on CP260; 3.98 µM (active) with CP265; 8.49 µM (active) in the test with CP266; 7.57 µM (active) with CP268; 10.7 µM (active) with CP269. The Potency with CP286 was 5.01 µM (active); with CP291 it was 7.57 µM (active); in the test with CP297 it was 13.5 µM (active); with CP305, 6.75 µM (active); with CP325 it was 8.49 µM (active); in the test with CP329 it was 12 µM (active). Moreover, the Potency in the test on CP335 was 4.78 µM (active); in the test on DFO2036, 5.01 µM (active); in the test on DIV14, 2.13 µM (active); in the test with DIV17, 4.26 µM (active); in the test on DIV30 it was 8.49 µM (active); in the test with Dd2, 3.98 µM (active).

On to `OCCN1CCN(CC/C=C2/c3ccccc3Sc3ccc(C(F)(F)F)cc32)CC1`, for which the Potency in the test on CP256 is 3.98 µM (active); in the test with CP260 it was 12.6 µM (active); with CP262 it was 6.01 µM (active); in the test with CP268, 13.5 µM (active); in the test with CP269, 4.78 µM (active); in the test with CP286, 8.91 µM (active). Besides, the Potency in the test on CP291 was 9.53 µM (active); with CP297 it was 6.75 µM (active); with CP305, 7.57 µM (active); in the test on CP325, 6.01 µM (active); in the test on CP329, 6.75 µM (active); in the test on CP335 it was 4.26 µM (active). Also, the Potency in the test with DIV17 is 6.75 µM (active); with DIV30, 8.49 µM (active); in the test with Dd2 it was 7.94 µM (active).

On to `CCN(CC)CCNC(=O)c1ccc(NC(C)=O)cc1`, for which the Potency result with CP256, in the test with CP260, in the test on CP262, with CP265, in the test on CP268 and in the test with CP269 was “inactive” in each case. Further, the Potency entry in the test with CP286, with CP291, with CP297, in the test on CP305, in the test with CP315 and with CP325 was “inactive” in each case. Also, the Potency result in the test on CP329, in the test with CP335, in the test with DFO2036, in the test on DIV14, with DIV17 and in the test with DIV30 was “inactive” in each case. In addition, the Potency result in the test with Dd2 was “inactive”.

For the compound `Nc1c2c(nc3ccccc13)CCCC2O` (stereo not given), the Potency result in the test with CP256, with CP260, in the test with CP262, with CP265, with CP266 and with CP268 was “inactive” in each case. Also, the Potency result in the test with CP269, in the test on CP286, in the test with CP291, with CP297, in the test with CP305 and with CP315 was “inactive” throughout. Also, the Potency entry in the test on CP325, in the test on CP329, in the test on CP335, in the test on DFO2036, in the test with DIV14 and in the test on DIV30 was “inactive” each time. Moreover, the Potency result with Dd2 is “inactive”.

`CCN1CCc2nc(N)oc2CC1`: the Potency result with CP256, in the test with CP260, in the test with CP262, in the test with CP265, in the test on CP266 and in the test on CP269 was “inactive” in each case. For the same compound, the Potency result with CP286, in the test with CP291, in the test on CP297, in the test with CP305, in the test on CP315 and with CP325 was “inactive” each time. For the same compound, the Potency entry with CP329, with CP335, with DFO2036, with DIV14, with DIV17 and in the test with DIV30 was “inactive” throughout. The Potency result in the test on Dd2 is “inactive”.

Take `Cc1scc2c1N(C(=O)CN1CCN(C)CC1)c1ccccc1NC2=O`: the Potency entry with CP256, in the test on CP260, in the test with CP265, in the test with CP266, with CP268 and with CP269 was “inactive” throughout. Further, the Potency entry in the test on CP286, in the test with CP291, with CP297, with CP305, in the test with CP315 and in the test with CP325 was “inactive” each time. Besides, the Potency result in the test with CP329, with CP335, in the test on DFO2036, in the test with DIV14, with DIV17 and in the test on DIV30 was “inactive” throughout. Besides, the Potency entry in the test with Dd2 was “inactive”.

As for `NC1=NCC2c3ccccc3Cc3ccccc3N12` (stereo not given), the Potency result in the test with CP256, in the test with CP260, in the test with CP262, in the test with CP265, in the test on CP266 and in the test with CP268 was “inactive” throughout. The Potency entry in the test on CP269, in the test with CP286, in the test on CP291, in the test with CP297, with CP305 and in the test with CP315 was “inactive” each time. Further, the Potency result with CP325, in the test on DFO2036, with DIV30 and in the test with Dd2 was “inactive” each time. For the same compound, the Potency with DIV17 was 13.5 µM (active).

Take `O=C1NCN(c2ccccc2)C12CCN(CCCC(c1ccc(F)cc1)c1ccc(F)cc1)CC2`: the Potency with CP256 is 5.01 µM (active); with CP260 it was 10 µM (active); in the test with CP265, 5.62 µM (active); in the test on CP268, 8.49 µM (active); with CP286, 7.08 µM (active); in the test with CP305, 7.57 µM (active). In addition, the Potency in the test with CP329 is 4.78 µM (active); with CP335, 4.78 µM (active); in the test with DFO2036, 7.08 µM (active); in the test on DIV14, 7.57 µM (active); in the test on DIV17 it was 6.75 µM (active); with Dd2 it was 5.01 µM (active). The Potency entry with CP262 is “inactive”.

Regarding `CCCN(CCC)CCc1cccc2c1CC(=O)N2`, the Potency result with CP256, with CP260, with CP262, in the test on CP265, with CP266 and in the test with CP268 was “inactive” throughout. Besides, the Potency result in the test on CP269, in the test on CP286, with CP291, in the test with CP297, in the test on CP305 and in the test with CP315 was “inactive” in each case. The Potency entry in the test with CP325, in the test with CP329, with DFO2036, with DIV14, with DIV17 and in the test with DIV30 was “inactive” in each case. The Potency entry in the test with Dd2 is “inactive”.

As for `CNC1(C)C2CCC(C2)C1(C)C` (stereo not given), the Potency result with CP256, in the test with CP260, in the test with CP262, in the test on CP265, in the test on CP266 and in the test on CP268 was “inactive” each time. The Potency entry in the test with CP269, in the test on CP286, in the test on CP291, in the test on CP297, in the test on CP305 and with CP315 was “inactive” in each case. The Potency entry in the test on CP325, in the test on CP329, with DFO2036, in the test with DIV14, in the test on DIV17 and in the test on DIV30 was “inactive” in each case.

For the compound `COc1ccc(CN(CCN(C)C)c2ccccn2)cc1`, the Potency entry in the test on CP256, in the test on CP260, in the test with CP262, with CP268, in the test on CP269 and in the test with CP286 was “inactive” in each case. Besides, the Potency entry with CP291, with CP305, in the test with CP315, in the test on CP325, in the test on CP329 and in the test with DFO2036 was “inactive” throughout.

In the case of `CCNC(=O)N1CCN(CCCC(c2ccc(F)cc2)c2ccc(F)cc2)CC1`, the Potency in the test with CP256 was 0.794 µM (active); in the test on CP260 it was 3.16 µM (active); with CP262, 3.01 µM (active); with CP265 it was 0.794 µM (active); in the test on CP266 it was 6.01 µM (active); in the test on CP268, 2.39 µM (active). For the same compound, the Potency is 5.36 µM (active) in the test on CP269; 2.24 µM (active) with CP286; 6.01 µM (active) with CP291; 6.01 µM (active) with CP297; 6.01 µM (active) in the test with CP305; 6.75 µM (active) with CP315. In addition, the Potency was 2.13 µM (active) with CP325; 1.9 µM (active) with CP335; 2.51 µM (active) in the test on DFO2036; 7.57 µM (active) in the test with DIV14; 13.5 µM (active) with DIV17; 6.75 µM (active) in the test with DIV30. Further, the Potency with Dd2 is 2 µM (active).
